SMILES strings stand for the structures. Several values for one entry are separate records, joined by “and”; a condition that tells them apart may be missing. Equal entries are not always repeated. The campaign covered roughly 400,000 compounds. About 3,700 (0.93%) were called active. About 3% were inconclusive and are not listed. What follows is part of a selection rich in actives, with near analogues and random picks from the rest. Unmarked numbers belong to inactive results. The call rests on the fitted dose curve; in most records, active means well fitted inhibition curve with a large enough effect; inconclusive means small, poorly fitted or top-dose-only effect, or another doubt; inactive means no such curve, though single readings can be large or run the other way.
On the % scale 0 is the no-effect control and ±100 the full control effect; potency means the concentration at half of the fitted maximal effect.

Chain of Vitamin D3 receptor (Homo sapiens) (P11473 whole entry, looked up): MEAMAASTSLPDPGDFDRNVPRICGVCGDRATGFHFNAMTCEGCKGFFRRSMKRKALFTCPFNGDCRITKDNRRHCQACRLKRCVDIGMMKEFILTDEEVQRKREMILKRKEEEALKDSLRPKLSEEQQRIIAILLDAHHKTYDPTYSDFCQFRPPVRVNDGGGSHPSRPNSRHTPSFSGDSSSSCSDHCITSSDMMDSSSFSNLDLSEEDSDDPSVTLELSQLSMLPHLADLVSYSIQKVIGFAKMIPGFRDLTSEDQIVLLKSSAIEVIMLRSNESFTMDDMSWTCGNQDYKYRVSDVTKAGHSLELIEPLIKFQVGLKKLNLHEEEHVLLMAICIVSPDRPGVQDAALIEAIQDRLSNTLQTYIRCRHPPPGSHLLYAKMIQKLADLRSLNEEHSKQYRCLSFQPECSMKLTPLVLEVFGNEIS

The target of the test is Vitamin D3 receptor (Homo sapiens) (UniProt P11473). Put plainly: Inhibitors of the vitamin D receptor (VDR): qHTS. To be noted: VDR-SRC2-3 peptide fluorescence polarization, 2 h; max response, negative = inhibition: active compounds read low. Summed up:
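Compounds are added to VDR with labelled SRC2-3 coactivator peptide and held 2 h at room temperature. Inhibition of the VDR–peptide interaction is then read as a change in fluorescence polarization.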
For orientation: qHTS replaces the single test concentration by a dilution series.
In the case of `C=CCN(CC=C)C(=O)Nc1ccc(OCC)cc1`, the max response, negative = inhibition was -2.13%.

Consider `C[C@H]1CC[C@@]2(NC1)O[C@@H]1C[C@H]3[C@@H]4CC=C5C[C@@H](O)CC[C@]5(C)[C@@H]4CC[C@]3(C)[C@@H]1[C@@H]2C`, for which the max response, negative = inhibition was -0.658%. Turning to `Cc1ccnc(-n2c(C)cc(/C=C3\C(=O)NC(=S)N(C)C3=O)c2C)c1`, the Potency is 39.8 µM (active).

Take `COc1cc(Cn2c(N)c(C(=O)NCc3ccco3)c3nc4ccccc4nc32)cc(OC)c1OC`: the Potency is 79.4 µM (active). Consider `COC(=O)N1C(c2ccccc2)C1c1ccccc1` (stereo not drawn), for which the max response, negative = inhibition was 8.84%. In the case of `COc1ccc2[nH]cc(CCNCc3ccc(Br)cc3)c2c1`, the max response, negative = inhibition was 5.83%. On to `Cc1ccc2c(c1)=C/C(=C\c1c(O)[nH]c(=O)[nH]c1=O)C(=O)N=2`, for which the Potency was 89.1 µM (active).

In the case of `O=C(O)c1cc[c]([Sb](=[O])([OH])[OH])cc1[N+](=O)[O-]`, the max response, negative = inhibition was -21.9%. Still for that read-out and setting: the result for `CC(C)(c1ccc(OC[C@@H]2CO2)cc1)c1ccc(OC[C@H]2CO2)cc1` reads 4.79%. As for `O=C(O)CCn1cc(C=C2C(=O)NC(=S)NC2=O)c(-c2cccc(Br)c2)n1`, the Potency was 25.1 µM (active). For `O=C1CCc2cccc3c2N1CC3`, the max response, negative = inhibition was -0.897%. Turning to `Cc1cccc(Cn2cccc(C(=O)Nc3ccc4c(c3)OCCO4)c2=O)c1`, the max response, negative = inhibition was 10.5%. Still for that read-out and setting: in the case of `C/C(=C\C=C/[C@@H](C)C(=O)O)[C@H]1CN[C@H](C(=O)O)[C@@H]1CC(=O)O` it was -9.05%; in that of `COc1ccc2c3c1O[C@H]1C[C@@H](O)C=C[C@@]31CCN(C)C2`, 4.74% and -11.8%. Same read-out and setting: the result for `C[C@@H]1C[C@@H]2O[C@H]2/C=C\C=C\C(=O)Cc2c(Cl)c(O)cc(O)c2C(=O)O1` reads -4.25%. With `CCN1C[C@]2(COC)C(O)C[C@H](OC)[C@@]34C5C[C@]6(O)C(OC)C(O)[C@](OC(C)=O)(C5C6OC(=O)c5ccccc5)C(C(OC)C23)C14` (stereo partly drawn), the max response, negative = inhibition was 4.87%. The same measure, in the same setting: in the case of `CCOC(=O)c1ncn2c1[C@@H]1CCCN1C(=O)c1cc(OC)ccc1-2` it was -6.26%; in that of `CN[C@@H]1C[C@H]2O[C@@](C)([C@@H]1OC)n1c3ccccc3c3c4c(c5c6ccccc6n2c5c31)C(=O)NC4`, 1.57% and -1.64%; in that of `C1CC[C@H]([C@@]23C[C@H](C[C@H]4CCCN[C@H]42)[C@@H]2CCCCN2C3)NC1`, 1.42%. Turning to `COc1cc2c(cc1OC)[C@@H]1C(=O)c3ccc(O)c(CC=C(C)C)c3OC1CO2` (stereo partly drawn), the max response, negative = inhibition was 10.7%. Still for that read-out and setting: the result for `CC(=O)OC1C2CCC3C1(CC(O)[C@@]1(O)[C@@H](CC(O)C1(C)C)[C@]3(C)O)C[C@@]2(C)O` (stereo partly drawn) reads 0.185%; that for `CCOC(=O)C(O)(c1ccc(NC(=O)c2ccco2)c(OC)c1)C(F)(F)F` (stereo not drawn), 9.73%; that for `NS(=O)(=O)c1ccc(CCNC(=O)c2ccc(Cl)c(S(=O)(=O)N3CCCCCC3)c2)cc1`, 6.51%. In the case of `CC[N+](C)(CC)CCC[n+]1c(-c2ccccc2)c2cc(N)ccc2c2ccc(N)cc21`, the Potency is 8.91 µM (active). In the case of `COc1ccccc1-c1[se]c2ccccc2c1I`, the max response, negative = inhibition is -10.1%. The same measure, in the same setting: in the case of `C[C@]12CC[C@H](O)C[C@@H]1CC[C@H]1[C@H]2CC[C@]2(C)C(=O)CC[C@@H]12` it was -9.44% and 0.624% and 3.94%. Still for that read-out and setting: in the case of `O=P1(Oc2ccccc2)CC(O)C(O)C(COCc2ccccc2)O1` (stereo not drawn) it was -0.629%.

With `O=C(Nc1cccc(F)c1)N1CC[C@@]2(CCCN(C(=O)Oc3ccccc3)C2)C1`, the max response, negative = inhibition is 2.93%.

Take `Cc1cc(C=C2C(=O)NC(=O)NC2=O)c(C)n1-c1ccncc1`: the max response, negative = inhibition was -27.9%. Same read-out and setting: the result for `Nc1ccc(-c2ccc(N)c(N)c2)cc1N` reads 7.8%; that for `CCCCCCCCc1[se]c2ccccc2c1Br`, 0.449%. `Clc1ccc([C@@H]2C[C@H]3CC[C@@H]2N3)cn1`: the max response, negative = inhibition is 3.4%. Turning to `COc1ccc(CN2C(=O)NC(=O)/C(=C\c3ccc(OC)c(OC)c3OC)C2=O)cc1`, the Potency was 70.8 µM (active).

In the case of `Cc1cccc2c3c(ccc12)C1=C(C(=O)C3=O)C(C)CO1` (stereo not drawn), the Potency is 5.62 µM (active). In the case of `C[C@@]12CC[C@H]3[C@@H](CC[C@]4(O)C[C@H](O)CC[C@@]34C=O)[C@]1(O)CC[C@@H]2C1=CC(=O)OC1`, the max response, negative = inhibition is 6.85%. The same measure, in the same setting: the result for `c1ccc(CCCCN2CCC(c3ccccc3)CC2)cc1` reads 6.23% and 8.72%. On the same count and under the same terms, the result for `COc1ccc(C2Oc3c(I)c(OC)cc(OC)c3CC2O)cc1OC` (stereo not drawn) reads -4.29%; that for `c1ccc2c(c1)[I+]c1ccccc1-2`, -6.32%. On the same count and under the same terms, in the case of `CCC(=O)c1ccc(OCC(=O)N2CCN(CC(=O)Nc3ccc(C)cc3)CC2)cc1` it was 0.567%. For the molecule `CCC1(c2ccccc2)C(=O)NC(=O)N(C)C1=O` (stereo not drawn), the max response, negative = inhibition is 3.76%. Consider `COC(=O)c1ccc2[se]c(CC3CCCCC3)c(I)c2c1`, for which the max response, negative = inhibition is 3.86%. The same measure, in the same setting: in the case of `CCCCCCCCCCCCCC(=O)O[C@@H]1[C@@H](C)[C@@]2(O)[C@@H](C=C(CO)C[C@]3(O)C(=O)C(C)=C[C@@H]23)[C@@H]2C(C)(C)[C@]12OC(C)=O` it was 3.48%; in that of `Cc1ccc(-n2c(/C=C/c3cccc(C(F)(F)F)c3)nc3ccccc3c2=O)cc1`, 9.47%.

Source of the values: PubChem BioAssay AID504847 (National Center for Advancing Translational Sciences (NCATS), 2011).
